Data taken from PubChem BioAssay AID1918969 (ICCB-Longwood Screening Facility, Harvard Medical School, 2023).
Where “and” joins values, the source holds several entries; their conditions need not be identical. Equal values may be shown once. The whole screen tested about 190,000 compounds, of which about 280 (0.15%) were called active. No stated cut-off is given here; in the data, active means inhibition above about 27% (passing the limit was not always enough); inactive means the rest. What follows is part of a selection rich in actives, with near analogues and random picks from the rest.

test system: HCMV UL50-UL53 nuclear egress complex (human cytomegalovirus); assay: inhibitors of HCMV UL50-UL53 interaction, biochemical, HTRF (AID 1918969); details: normalized percent inhibition, stronger effect = higher value, concentration not given here

How did the inhibition turn out when `CC1(C)CC(NCCNC2=CC(=C(C#N)C#N)CC(C)(C)C2)=CC(=C(C#N)C#N)C1` was run?
The inhibition was -0.1% (inactive).

With `O=C1CN(S(=O)(=O)c2ccc(-c3ccc(=O)[nH]n3)s2)c2ccccc2N1` as the compound, how does the inhibition read?
The inhibition was -43.4% (inactive).

How did the inhibition turn out when `CC(NC(=O)NCc1ccccc1)c1nc(-c2ccncc2)n[nH]1` (stereo unspecified) was run?
Its inhibition is 8.4% (inactive).

How did the inhibition turn out when `CCN(CC)c1nc(-c2ccccc2O)nc2ccccc12` was run?
The inhibition was -4.1% (inactive).

Which inhibition does the source give for `CCOc1ccc(CN(C)C(=O)C2=NNC(=O)CC2)cc1` here?
The inhibition was -31.5% (inactive).

`O=C(CC1=NS(=O)(=O)c2ccccc2N1)N1CCN(C(c2ccccc2)c2ccccc2)CC1` was tested. Which inhibition did it give?
Its inhibition is -9.6% (inactive).

How did the inhibition turn out when `CCOC(=O)C1C(=O)CC(=O)C(C(=O)OCC)C1c1ccccc1` (stereo unspecified) was run?
The inhibition was -6.9% (inactive).

Which inhibition does the source give for `N#CCSc1nnc(-c2ccccc2)c2ccccc12` here?
Its inhibition is -26.2% (inactive).

How did the inhibition turn out when `CCOC(=O)c1cccc(NC(=O)c2ccc(CN3CC(=O)N4CSCC4C3=O)cc2)c1` (stereo unspecified) was run?
Its inhibition is -6.4% (inactive).

`CCOc1cc(/C=C2/C(=O)N(c3nn[nH]n3)N=C2C)cc(Cl)c1OCC` was tested. Which inhibition did it give?
Its inhibition is -8.7% (inactive).

With `CCOC(=O)C1=C(C)N(c2ccc(OC)cc2)C(=O)/C1=C\c1ccco1` as the compound, how does the inhibition read?
Its inhibition is -53.1% (inactive).

`NNC(=O)CCCc1nc2ccccc2s1` was tested. Which inhibition did it give?
Its inhibition is -31.3% (inactive).

`Cc1n[nH]c(C)c1Cc1ccc(N)cc1` was tested. Which inhibition did it give?
Its inhibition is -0.1% (inactive).

For `Cn1c2c(c3cc(C4CCCCC4)ccc31)CCCCC2=O`, which inhibition is on record?
Its inhibition is 1.4% (inactive).

`Cc1noc(C)c1COc1ccc(C(=O)OCC(=O)Nc2sc3c(c2C(N)=O)CCC3)cc1` was tested. Which inhibition did it give?
Its inhibition is 13.2% (inactive).

`CN(C(=O)CSc1nc(-c2ccccc2)cc(-c2ccco2)c1C#N)c1ccccc1` was tested. Which inhibition did it give?
The inhibition was -15.3% (inactive).

Which inhibition does the source give for `CC(C)(Oc1ccc(Cl)cc1)C(=O)OCCN1CCCC1=O` here?
Its inhibition is 16.4% (inactive).

With `CC(C)CCNC(=O)C1(C)Cn2c(cc3ccccc32)C(=O)N1C1CC1` (stereo unspecified) as the compound, how does the inhibition read?
The inhibition was -9.6% (inactive).

With `O=C(Cc1csc(NC(=O)NC2CCCC2)n1)NCCc1c[nH]c2ccccc12` as the compound, how does the inhibition read?
The inhibition was -1.1% (inactive).

Which inhibition does the source give for `COC(=O)c1cc(S(=O)(=O)N2CCc3ccccc3C2)c[nH]1` here?
The inhibition was -4.8% (inactive).

Which inhibition does the source give for `Cc1ccc(S(=O)(=O)N/N=C2/CSCC2NC(=O)c2ccccc2)cc1` (stereo unspecified) here?
Its inhibition is -22.7% (inactive).

With `CCOc1cc(C=C2C(=O)NC(=O)NC2=O)ccc1OCCOCCOc1ccc(C)cc1` as the compound, how does the inhibition read?
Its inhibition is 45.8% (active).

How did the inhibition turn out when `CCc1nc(-c2cc(S(=O)(=O)N3CCC(C(=O)Nc4cccc(OC)c4)CC3)c(C)s2)no1` was run?
The inhibition was -7.1% (inactive).

How did the inhibition turn out when `COc1ccc(-c2cc(C3CC3)nc3sc(C(N)=O)c(N)c23)cc1` was run?
The inhibition was -38.3% (inactive).

Which inhibition does the source give for `Cc1ccc(N2C(=O)/C(=C/c3ccc(OCC(=O)O)c(Br)c3)C(=O)NC2=S)cc1` here?
Its inhibition is -28.5% (inactive).

How did the inhibition turn out when `O=C(NC1CCCC1)c1ccc(N2CCOc3ccccc32)s1` was run?
Its inhibition is 42.2% (active).

`COc1ccccc1-c1nnc(SCC(=O)Nc2cccc3nsnc23)n1-c1ccccc1` was tested. Which inhibition did it give?
The inhibition was -31.2% (inactive).

With `COC(=O)c1sccc1NC(=O)Cn1c(=O)nc(-c2ccccc2F)c2cc(Cl)ccc21` as the compound, how does the inhibition read?
The inhibition was -19.3% (inactive).

How did the inhibition turn out when `Cc1ccc2nsnc2c1S(=O)(=O)NCCc1c(C)[nH]c2ccccc12` was run?
The inhibition was -75.9% (inactive).

Which inhibition does the source give for `CNC(=O)COC(=O)c1ccc(Br)o1` here?
Its inhibition is -3.2% (inactive).

For `COc1ccc(OCCCn2c(C3CC(=O)N(c4ccc(F)cc4)C3)nc3ccccc32)cc1` (stereo unspecified), which inhibition is on record?
Its inhibition is -4.1% (inactive).

How did the inhibition turn out when `NC(=O)c1ccc2c3c(cccc13)CC2` was run?
The inhibition was -30.8% (inactive).

With `Cc1c2cnn(CC(=O)NCc3ccco3)c(=O)c2c(C)n1Cc1ccccc1` as the compound, how does the inhibition read?
The inhibition was -1.5% (inactive).

Which inhibition does the source give for `Fc1cccc(Cl)c1CSc1nnc(-c2c[nH]c3ccccc23)o1` here?
Its inhibition is 15.6% (inactive).

How did the inhibition turn out when `CCOC(C)=C(C#N)C#N` was run?
The inhibition was 5.1% (inactive).

How did the inhibition turn out when `CCCC(O)c1nc2ccccc2n1CCOc1ccccc1Cl` (stereo unspecified) was run?
The inhibition was -14.3% (inactive).

How did the inhibition turn out when `O=C(Oc1ccccc1)c1cccc(C(=O)Oc2ccccc2)c1F` was run?
The inhibition was -13.9% (inactive).

`O=C(NCCO)c1ccc(C(=O)NCCO)cc1` was tested. Which inhibition did it give?
The inhibition was -13.4% (inactive).

With `CC1=C(C(=O)OC2CCCC2)C(c2coc3ccc(C)cc3c2=O)C2=C(CC(c3ccco3)CC2=O)N1` (stereo unspecified) as the compound, how does the inhibition read?
Its inhibition is -3.1% (inactive).

How did the inhibition turn out when `CCc1ccccc1N1CC(c2nc3ccccc3n2CCCCOc2ccccc2)CC1=O` (stereo unspecified) was run?
The inhibition was 74.6% (active).

With `CN(C)S(=O)(=O)c1ccc2nc(NC(=O)CN3C(=O)c4ccccc4C3=O)sc2c1` as the compound, how does the inhibition read?
Its inhibition is -36.1% (inactive).

`C=CCn1c(=O)c(C(=O)NCc2ccc3c(c2)OCO3)c(O)c2ccccc21` was tested. Which inhibition did it give?
The inhibition was -23.4% (inactive).

How did the inhibition turn out when `CCn1c(=O)c(=O)n(CC)c2cc(N3CCCCC3)c(NC(=O)c3ccc(Cl)cc3)cc21` was run?
Its inhibition is 62.9% (active).

With `CC(C)Nc1nc(-c2ccccc2O)nc2ccccc12` as the compound, how does the inhibition read?
The inhibition was 54.6% (active).

`Cc1ccc(NC(=O)Cn2cnc3ccc(S(=O)(=O)N4CCC(C)CC4)cc3c2=O)cc1F` was tested. Which inhibition did it give?
The inhibition was -4.6% (inactive).

For `CCOC(=O)c1cc(Nc2cc(OCC)ccc2OCC)c2cc(C)ccc2n1`, which inhibition is on record?
Its inhibition is -15.8% (inactive).

For `Cn1c(=O)n(C)c2cc(N3CCOCC3)c(NS(=O)(=O)c3ccc4c(c3)CCCC4)cc21`, which inhibition is on record?
Its inhibition is -20% (inactive).

For `CCOC(=O)c1ccc(N=C2SC(C(=O)Nc3ccc(C)cc3C)CC(=O)N2C)cc1` (stereo unspecified), which inhibition is on record?
Its inhibition is -8.2% (inactive).

With `O=C(NCN1CCN(CNC(=O)c2ccccc2)CC1)c1ccccc1` as the compound, how does the inhibition read?
Its inhibition is -42.2% (inactive).

`CCOC(=O)c1c(N)sc2c1CCC(Br)C2=O` (stereo unspecified) was tested. Which inhibition did it give?
The inhibition was -67.7% (inactive).

Which inhibition does the source give for `O=C(COc1ccc(-c2nc(-c3ccccc3)no2)cc1)N1CCCC1` here?
The inhibition was -28.2% (inactive).

Which inhibition does the source give for `CCOC(=O)c1c(C)oc2nc(COc3ncnc4c3cnn4-c3ccccc3)nc(N)c12` here?
Its inhibition is -27.9% (inactive).

How did the inhibition turn out when `N#CC(=C=[N-])c1nc2ccccc2nc1-[n+]1cccc(NC(=O)c2ccc(Br)o2)c1` was run?
The inhibition was -17.4% (inactive).

How did the inhibition turn out when `COc1ccc(F)cc1-c1cc(N2CCN(S(=O)(=O)c3ccc(F)c(Cl)c3)CC2)ncn1` was run?
The inhibition was -27.5% (inactive).

With `CNC(=O)c1ccc(N2CCOc3ccc(Cl)cc32)s1` as the compound, how does the inhibition read?
The inhibition was 14.6% (inactive).

How did the inhibition turn out when `N#Cc1cccc(NC(=O)CSc2ncccn2)c1` was run?
The inhibition was 14.4% (inactive).

`CC(=O)Nc1ccc(N2C(=O)c3cc(C)nn3CC2(C)C(=O)NCc2ccc(Cl)cc2)cc1` (stereo unspecified) was tested. Which inhibition did it give?
Its inhibition is -1.4% (inactive).

With `Cc1ccc(Sc2c(C)[nH]n(-c3ccccc3)c2=O)cc1` as the compound, how does the inhibition read?
Its inhibition is -26% (inactive).

How did the inhibition turn out when `COc1ccccc1CNC(=O)C1CCN(c2ncnc3c2sc2nc(C)cc(-c4ccccc4)c23)CC1` was run?
Its inhibition is -7.4% (inactive).

How did the inhibition turn out when `COc1nc(N)c(C#N)c(-c2ccccc2)c1C#N` was run?
Its inhibition is 5.4% (inactive).

Which inhibition does the source give for `CC(Nc1nc(N2CCCC2)nc2ccccc12)c1ccccc1` (stereo unspecified) here?
The inhibition was 38.8% (inactive) and -22.4% (inactive).
